The source of these data is PubChem BioAssay.

The subject of assay [1] is Wnt5a (protein binding on small-molecule microarray). The assay is described as follows: small molecules binding Wnt5a protein – biophysical, small-molecule microarray, 635/667 nm fluorescence, primary screen (AID 1142).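 Also: fluorescence read at 667 nm with signal to noise per printed feature.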 Conditions: 635 nm fluorescence, higher = more signal.
A short description of assay [2]: ATP-based viability of Huh7 replicon cells – cell-based, CellTiter-Glo luminescence, basal, 48 h, cytotoxicity control for HCV replication inhibitor project, primary screen (AID 1143).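 Also: Huh7 hepatoma cells carrying a hepatitis C replication reporter with no stimulus; test concentration not given here.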 The conditions noted are these: higher = more signal, called active from +8 up or from −8 down. (In general: Replicon systems follow genome replication, usually without infectious particles.)

Assay [3] is described as follows: Pseudomonas biofilm growth suppression – PAO1 strain, BacTiter-Glo luminescence, LB-PBS, primary screen (AID 1144). The conditions noted are these: P. aeruginosa PAO1 biofilm, 12 h, higher = more signal.
Assay [4] can be described thus: basal CRE-LacZ reporter activity in PC12 – cell-based, unstimulated, primary screen (AID 1145). The conditions noted are these: no forskolin, luminescence, 4.5 h, higher = more signal, called active from +8 up or from −8 down.
The nature of assay [5]: forskolin-driven CRE-LacZ activity in PC12 – cell-based, CRE-LacZ reporter, forskolin-stimulated, primary screen (AID 1146).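 Also: PC12 cells with 6xCRE LacZ reporter stimulated by forskolin 10 µM; beta-galactosidase reporter signal reflecting CREB driven transcription.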 The conditions noted are these: luminescence, 4.5 h, higher = more signal, called active from +8 up or from −8 down.
Assay [6] concerns the target Streptavidin (Streptomyces avidinii) (UniProt P22629). The assay is described as follows: compounds binding control protein streptavidin – biophysical, small-molecule microarray, 635/667 nm fluorescence, artefact control for SMM compound annotation, primary screen (AID 1147).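 Also: signal reflects streptavidin binding to arrayed compounds as a control protein.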 Conditions: higher = more signal.
Assay [7] is described as follows: probe aInhba binding on compound microarray – biochemical, small-molecule microarray, 635/667 nm fluorescence, primary screen (AID 1148).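 Also: score merges 667nm spot fluorescence with signal-to-noise for antibody binding to printed compounds.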 Conditions: higher = more signal.
Assay [8] deals with Torsin-1A (Homo sapiens) (UniProt O14656). Nature of the assay: TOR1A wild-type binding on microarray – cell lysate, small-molecule microarray, lysate, 635/667 nm, primary screen (AID 1149). Conditions: COS7 hTOR1A-WT lysate, 635 nm fluorescence, higher = more signal.
Chain of Torsin-1A (Homo sapiens) (O14656 whole entry, looked up): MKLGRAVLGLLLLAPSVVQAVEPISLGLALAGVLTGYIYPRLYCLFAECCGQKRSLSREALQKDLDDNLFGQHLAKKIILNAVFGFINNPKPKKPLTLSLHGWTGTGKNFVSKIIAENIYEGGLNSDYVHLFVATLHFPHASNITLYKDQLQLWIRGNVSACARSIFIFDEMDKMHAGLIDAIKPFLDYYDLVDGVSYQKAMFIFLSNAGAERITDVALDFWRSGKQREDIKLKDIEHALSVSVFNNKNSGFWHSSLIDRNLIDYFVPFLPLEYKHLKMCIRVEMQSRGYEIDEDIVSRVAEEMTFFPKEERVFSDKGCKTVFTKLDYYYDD
The target is the same in assay [9]. The assay is described as follows: torsin A mutant lysate binding on microarrays – cell lysate, small-molecule microarray, COS7 lysate, 635/667 nm fluorescence, primary screen (AID 1150).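 Also: score pools 667 nm emission and signal to noise measuring lysate protein binding.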 Conditions: COS7 hTOR1A mutant lysate, 635 nm fluorescence, higher = more signal.
For assay [10], the system named is Sonic hedgehog protein (Shh). Nature of the assay: Sonic hedgehog microarray binding compounds – biochemical, small-molecule microarray, 635/667 nm fluorescence, primary screen (AID 1151).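 Also: Shh protein binding to compounds spotted on small-molecule microarray slides; score combines spot fluorescence intensity with signal-to-noise across triplicate slides.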 Conditions: 635 nm fluorescence, higher = more signal.
A short description of assay [11]: optical density shifts of acrAB sulA E. coli – strain DRC41, OD650, 48 h, E. coli filamentation inducer project, primary screen (AID 1152).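 Also: E. coli MC1000 strain DRC41 lacking acrAB efflux pump and sulA.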 The conditions noted are these: higher = more signal, called active from +8 up or from −8 down.
The nature of assay [12]: probe aLefty1 binding on compound microarray – biochemical, small-molecule microarray, 635/667 nm fluorescence, primary screen (AID 1153).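 Also: score merges spot fluorescence with signal-to-noise ratio from the scanned slide images.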 Conditions: higher = more signal.
A short description of assay [13]: plasmodial surface anion channel blockers, osmotic lysis – cell-based, P. falciparum Indochina, OD700, 1 h, primary screen (AID 1154). The conditions noted are these: P. falciparum Indochina infected RBC osmotic lysis, higher = more signal, called active from +8 up or from −8 down.
Assay [14] can be described thus: plasmodial surface anion channel blockers, osmotic lysis – cell-based, P. falciparum Indochina, OD700, 2 h, primary screen (AID 1155).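 Also: lysis reports solute entry through the parasite surface anion channel PSAC.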 The conditions noted are these: P. falciparum Indochina infected erythrocytes, higher = more signal, called active from +8 up or from −8 down.
The nature of assay [15]: changes in parasitized red cell lysis, either direction – P. falciparum Indochina, OD700, 3 h, PSAC antagonist project, primary screen (AID 1156). The conditions noted are these: P. falciparum-infected erythrocytes, osmotic lysis, higher = more signal, called active from +8 up or from −8 down.
Assay [16] can be described thus: plasmodial surface anion channel blockers, osmotic lysis – cell-based, P. falciparum Indochina, OD700, 18 h, primary screen (AID 1157). The conditions noted are these: P. falciparum Indochina infected erythrocytes, osmotic lysis OD700, 18 h; higher = more signal, called active from +8 up or from −8 down.
The nature of assay [17]: S6 kinase pathway phospho-S6 level changes – cell-based, A549, cytoblot, luminescence, serum-stimulated, primary screen (AID 1158).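 Also: serum-stimulated A549 lung adenocarcinoma cells; signal is phosphorylated S6 detected by cytoblot immunostaining with HRP secondary.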 The conditions noted are these: 5 h, higher = more signal.
Assay [18] concerns the target NADPH oxidase 2 (Homo sapiens) (UniProt P04839). The assay is described as follows: compounds shifting NOX2 Amplex Red fluorescence – cell-based, HEK293-NOX2, PMA-stimulated, NOX inhibitor project, primary screen (AID 1159). Also: test concentration not given here. Conditions: 45 min, higher = more signal, called active from +8 up or from −8 down.
The target of assay [19] is NADPH oxidase 4 (Homo sapiens) (UniProt Q9NPH5). Nature of the assay: compounds shifting NOX4 Amplex Red fluorescence – cell-based, HEK293-NOX4, tetracycline-induced, NOX inhibitor project, primary screen (AID 1160). Conditions: HEK293-NOX4, Amplex Red H2O2 fluorescence, 45 min; higher = more signal, called active from +8 up or from −8 down.
Chain of NADPH oxidase 4 (Homo sapiens) (Q9NPH5 whole entry, looked up): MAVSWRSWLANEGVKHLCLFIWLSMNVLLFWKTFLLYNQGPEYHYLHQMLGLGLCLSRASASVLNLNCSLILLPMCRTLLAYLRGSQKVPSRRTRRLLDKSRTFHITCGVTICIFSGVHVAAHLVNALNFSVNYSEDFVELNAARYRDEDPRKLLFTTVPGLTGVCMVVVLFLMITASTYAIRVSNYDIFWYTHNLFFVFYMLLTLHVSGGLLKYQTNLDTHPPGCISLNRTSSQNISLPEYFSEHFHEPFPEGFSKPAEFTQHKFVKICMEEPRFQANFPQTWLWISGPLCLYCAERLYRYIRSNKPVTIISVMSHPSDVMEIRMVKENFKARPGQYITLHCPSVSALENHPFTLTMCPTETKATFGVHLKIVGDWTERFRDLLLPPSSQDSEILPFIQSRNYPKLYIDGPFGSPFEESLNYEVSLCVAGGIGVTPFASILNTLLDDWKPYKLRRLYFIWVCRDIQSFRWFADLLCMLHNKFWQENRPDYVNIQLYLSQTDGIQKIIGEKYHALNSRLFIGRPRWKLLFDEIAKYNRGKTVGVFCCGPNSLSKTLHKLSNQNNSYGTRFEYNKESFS
Assay [20] has as its target NADPH oxidase 5 (Homo sapiens) (UniProt Q96PH1). The assay is described as follows: compounds shifting NOX5 Amplex Red fluorescence – cell-based, HEK293-NOX5, NOX inhibitor project, primary screen (AID 1161). The conditions noted are these: HEK293-NOX5, ionomycin, 45 min, higher = more signal.

Calls of active or inactive are those of the source. Unless noted, no rule for the calls is given here.

Chain of NADPH oxidase 5 (Homo sapiens) (Q96PH1 whole entry, looked up): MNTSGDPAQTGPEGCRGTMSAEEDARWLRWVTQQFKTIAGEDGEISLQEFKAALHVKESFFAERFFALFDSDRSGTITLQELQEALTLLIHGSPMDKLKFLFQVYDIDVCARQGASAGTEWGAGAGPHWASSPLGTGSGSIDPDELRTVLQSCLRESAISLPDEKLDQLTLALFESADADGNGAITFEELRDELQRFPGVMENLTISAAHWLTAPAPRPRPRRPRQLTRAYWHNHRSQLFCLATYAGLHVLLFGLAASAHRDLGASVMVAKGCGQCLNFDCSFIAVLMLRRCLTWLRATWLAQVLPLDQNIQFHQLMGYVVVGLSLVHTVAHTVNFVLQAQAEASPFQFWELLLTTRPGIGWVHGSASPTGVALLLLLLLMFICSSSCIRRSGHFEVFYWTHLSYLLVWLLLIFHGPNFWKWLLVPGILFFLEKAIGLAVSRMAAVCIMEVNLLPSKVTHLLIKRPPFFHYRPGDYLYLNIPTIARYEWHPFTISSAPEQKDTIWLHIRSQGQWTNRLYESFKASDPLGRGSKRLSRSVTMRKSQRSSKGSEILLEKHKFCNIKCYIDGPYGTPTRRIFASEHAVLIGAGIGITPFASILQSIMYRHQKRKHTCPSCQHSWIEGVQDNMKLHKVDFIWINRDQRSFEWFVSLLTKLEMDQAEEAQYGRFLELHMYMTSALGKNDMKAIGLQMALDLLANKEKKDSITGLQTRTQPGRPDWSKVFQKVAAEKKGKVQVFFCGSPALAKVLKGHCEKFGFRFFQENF
Chain of NADPH oxidase 2 (Homo sapiens) (P04839 whole entry, looked up): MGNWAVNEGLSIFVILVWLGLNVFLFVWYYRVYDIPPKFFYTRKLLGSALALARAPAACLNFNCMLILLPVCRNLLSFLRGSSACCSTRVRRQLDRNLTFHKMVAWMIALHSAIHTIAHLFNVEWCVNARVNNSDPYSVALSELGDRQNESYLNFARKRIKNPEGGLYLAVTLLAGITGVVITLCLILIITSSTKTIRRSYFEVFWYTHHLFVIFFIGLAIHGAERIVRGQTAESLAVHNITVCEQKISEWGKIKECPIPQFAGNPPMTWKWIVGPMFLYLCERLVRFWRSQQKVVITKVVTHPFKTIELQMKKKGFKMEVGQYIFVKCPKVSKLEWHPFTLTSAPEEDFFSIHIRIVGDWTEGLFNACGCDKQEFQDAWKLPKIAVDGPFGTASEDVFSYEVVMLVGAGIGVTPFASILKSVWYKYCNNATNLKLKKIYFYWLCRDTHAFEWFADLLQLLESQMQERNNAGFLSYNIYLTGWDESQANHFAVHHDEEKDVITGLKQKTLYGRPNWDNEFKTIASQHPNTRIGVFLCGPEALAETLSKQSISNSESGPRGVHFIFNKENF
Chain of Streptavidin (Streptomyces avidinii) (P22629 whole entry, looked up): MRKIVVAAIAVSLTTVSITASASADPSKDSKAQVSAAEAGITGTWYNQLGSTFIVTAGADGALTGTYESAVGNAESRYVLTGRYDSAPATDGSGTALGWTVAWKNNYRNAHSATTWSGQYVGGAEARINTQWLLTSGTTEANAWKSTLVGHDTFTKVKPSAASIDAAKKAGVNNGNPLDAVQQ

Turning to `COc1ccc([Si](C)(C)[C@@H]2[C@@H](CCO)O[C@]3(C(=O)N(Cc4ccccc4)c4ccc(N5C(=O)c6ccccc6Oc6ccccc65)cc43)[C@H]2C)cc1`, the composite z-score in assay [1] was -0.204; in assay [6], -0.059; in [7], -0.128; with Torsin-1A (Homo sapiens) [8], -0.642; with Torsin-1A (Homo sapiens) [9], -0.32; in [10], 0.459. Also, the composite z-score in assay [12] was determined as 0.0962. For the same molecule, the z-score in [2] was -5.7 (inactive); in assay [3] it was -0.332 (inactive); in assay [4] it was 1.07 (inactive); in assay [5], 1.07 (inactive); in [11], 1.02 (inactive); in assay [13] it was 2.11 (inactive). The z-score was 1.37 (inactive) in assay [14]; 0.0898 (inactive) in [15]; 0.718 (inactive) in [16]; 0.656 in assay [17]; 0.212 (inactive) in assay [18]; 1.64 (inactive) in assay [19]. In addition, the z-score in assay [20] is 2.23.

On to `COC(=O)[C@@]1(Cc2ccc(OC)cc2)[C@H]2c3cc(C(=O)N4CCCC4)n(CCc4ccc(OC)c(Br)c4)c3C[C@H]2CN1C(=O)c1ccccc1`, for which the composite z-score is -0.0726 in assay [1]; 0.0687 in [6]; 0.195 in assay [7]; 0.373 in the assay with Torsin-1A (Homo sapiens) [8]; 0.57 with Torsin-1A (Homo sapiens) [9]; -0.908 in assay [10]. The molecule further registered a composite z-score in [12] of 0.291. Besides, the z-score in assay [2] is -0.0564 (inactive); in [3], 0.24 (inactive); in [4], 0.387 (inactive); in assay [5], 0.132 (inactive); in [11] it was -0.536 (inactive); in assay [13] it was 2.64 (inactive). Besides, the z-score in [14] was 0.809 (inactive); in assay [15] it was -0.0758 (inactive); in assay [16] it was 0.568 (inactive); in assay [17], 0.348; in [18], 0.798 (inactive); in assay [19] it was 0.0418 (inactive). Moreover, the z-score in assay [20] was -0.759.

For `C=CCC(OC(C)=O)[C@@H]1[C@@H](N(Cc2cccc3ccccc23)C(=O)c2ccc(C)cc2)c2cc(OCCCO)ccc2N1C(=O)c1ccc2ccccc2n1` (stereo not given in full), the composite z-score in assay [1] is 0.0305; in assay [6], 0.2; in assay [7], 0.0664; in the assay with Torsin-1A (Homo sapiens) [8] it was -0.0107; with Torsin-1A (Homo sapiens) [9], 0.121; in assay [10], 0.709. The molecule further gave a composite z-score in assay [12] of 0.0009. In addition, the z-score was -0.846 (inactive) in assay [2]; -0.106 (inactive) in assay [3]; 0.642 (inactive) in assay [4]; 0.154 (inactive) in [5]; 2.18 (inactive) in assay [11]; 1.83 (inactive) in [13]. Moreover, the z-score was -0.623 (inactive) in assay [14]; -1.16 (inactive) in [15]; -1.37 (inactive) in [16]; 1.62 in assay [17]; -0.604 (inactive) in assay [18]; 0.807 (inactive) in assay [19]. The z-score in assay [20] came to 2.44.

As for `CN(C)CCCC[C@@H]1NC(=O)[C@@H]2C[C@H](C(=O)NCCCCCCNC(=O)CS)[C@H](c3cccc(OCCO)c3)N2C1=O`, the composite z-score is 0.152 in assay [1]; -0.149 in assay [6]; -0.0471 in [7]; 0.77 in the assay with Torsin-1A (Homo sapiens) [8]; 0.702 in the assay with Torsin-1A (Homo sapiens) [9]; 0.919 in [10]. In [12], the composite z-score was -0.416. Besides, the z-score in assay [2] was 0.425 (inactive); in [3], -0.332 (inactive); in assay [4] it was -0.256 (inactive); in assay [5] it was -0.995 (inactive); in assay [11], -0.0099 (inactive); in assay [13] it was 3.24 (inactive). The z-score is 0.681 (inactive) in [14]; -0.0935 (inactive) in assay [15]; 0.496 (inactive) in [16]; 1.91 in assay [17]; 2.03 (inactive) in assay [18]; 0.84 (inactive) in assay [19]. The z-score in [20] was 1.84.
